Holding throughout (set-up): scale not given: direction of the effect not stated beside the values
Assay [1] has as its target Protein translocase subunit SecA (Escherichia coli (strain K12)) (UniProt P10408). Briefly: Assay to Identify E. coli SecA ATPase Inhibitors. In kind it is functional. The settings on record: 30 µM.
Assay [2] deals with T1, Ubiquitin-activating enzyme e1, putative (Leishmania donovani (strain BPK282A1)) (UniProt E9BSI1).
T1 sequence (whole entry): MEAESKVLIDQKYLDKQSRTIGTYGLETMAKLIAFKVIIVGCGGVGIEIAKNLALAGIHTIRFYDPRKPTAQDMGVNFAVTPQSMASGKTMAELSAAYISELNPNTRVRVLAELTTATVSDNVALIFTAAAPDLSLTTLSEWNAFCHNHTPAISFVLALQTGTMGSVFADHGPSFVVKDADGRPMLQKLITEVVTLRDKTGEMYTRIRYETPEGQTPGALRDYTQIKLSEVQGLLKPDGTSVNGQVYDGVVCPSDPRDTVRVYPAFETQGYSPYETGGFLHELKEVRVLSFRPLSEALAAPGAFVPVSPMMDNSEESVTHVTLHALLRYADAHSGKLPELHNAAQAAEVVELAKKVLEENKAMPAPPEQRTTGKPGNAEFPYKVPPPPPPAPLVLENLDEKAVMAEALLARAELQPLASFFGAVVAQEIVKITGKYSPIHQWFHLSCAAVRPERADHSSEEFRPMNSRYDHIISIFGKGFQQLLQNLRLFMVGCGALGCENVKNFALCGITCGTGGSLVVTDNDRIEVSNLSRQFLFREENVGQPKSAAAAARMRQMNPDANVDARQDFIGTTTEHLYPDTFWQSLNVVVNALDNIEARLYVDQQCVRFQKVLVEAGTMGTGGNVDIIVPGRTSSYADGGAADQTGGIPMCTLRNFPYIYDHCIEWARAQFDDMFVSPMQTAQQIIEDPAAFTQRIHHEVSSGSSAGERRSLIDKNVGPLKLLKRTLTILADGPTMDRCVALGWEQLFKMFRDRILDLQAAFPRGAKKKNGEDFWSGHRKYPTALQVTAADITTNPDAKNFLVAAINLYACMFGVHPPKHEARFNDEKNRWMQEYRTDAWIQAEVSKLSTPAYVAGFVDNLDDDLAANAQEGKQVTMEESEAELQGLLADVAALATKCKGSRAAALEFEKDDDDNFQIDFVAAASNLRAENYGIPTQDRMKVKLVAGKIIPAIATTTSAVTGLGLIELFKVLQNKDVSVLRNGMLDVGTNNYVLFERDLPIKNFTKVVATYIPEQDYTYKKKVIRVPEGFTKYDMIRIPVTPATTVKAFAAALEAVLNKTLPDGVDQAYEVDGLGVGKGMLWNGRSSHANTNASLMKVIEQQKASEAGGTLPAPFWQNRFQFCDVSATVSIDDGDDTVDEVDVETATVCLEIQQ
Briefly: Leishmania donovani Ubiquitin Activating Enzyme (LdE1). The settings on record: 30 µM. In kind it is functional.

For assay [3], the target named is AMP-activated protein kinase, AMPK (Homo sapiens) (UniProt P54646+O43741+P54619+Q9UGJ0+Q9Y478+Q13131+Q9UGI9). The assay is described as follows: AMP-dependent Kinase enzyme assay. An in vitro enzyme assay that detects ADP turnover that is directly proportional to AMPK activity. This uses naive AMPK that is activated during the assay with MK-8722. In kind it is functional. To be noted: 30 µM.

The target of assay [4] is Sialic acid-binding Ig-like lectin 9 (Homo sapiens) (UniProt Q9Y336). Briefly: Hs-Siglec9 ALPHAscreen SOP 20170721. To be noted: 10 µM.
The subject of assay [5] is Trypanosoma cruzi. Briefly: Trypanosoma cruzi phosphomannomutase and mannose-1-phosphate guanylyltransferase assay. In kind it is functional. The settings on record: 10 µM.
The target in assay [6] is T2, Arginase-2, mitochondrial (Homo sapiens) (UniProt P78540).
T2 sequence (whole entry): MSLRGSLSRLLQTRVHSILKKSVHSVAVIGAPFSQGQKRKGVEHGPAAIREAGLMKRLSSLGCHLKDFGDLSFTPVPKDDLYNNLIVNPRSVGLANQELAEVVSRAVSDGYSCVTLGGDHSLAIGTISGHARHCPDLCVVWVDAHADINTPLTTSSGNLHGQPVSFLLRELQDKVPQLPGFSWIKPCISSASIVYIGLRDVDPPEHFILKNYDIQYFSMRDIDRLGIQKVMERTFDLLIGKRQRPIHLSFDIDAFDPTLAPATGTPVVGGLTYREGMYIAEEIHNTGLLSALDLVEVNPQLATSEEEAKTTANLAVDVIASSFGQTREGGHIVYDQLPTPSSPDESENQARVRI
The assay is described as follows: in vitro enzyme assay to detect the production of urea directly proportional to the activity of Arginase II. Also: in the data most compounds retested in dose-response had high values. Type of assay: functional. To be noted: 33.3 µM.

Assay [7] has as its target T3, Proteasome subunit beta (Trypanosoma cruzi) (UniProt O96673).
T3 sequence (whole entry): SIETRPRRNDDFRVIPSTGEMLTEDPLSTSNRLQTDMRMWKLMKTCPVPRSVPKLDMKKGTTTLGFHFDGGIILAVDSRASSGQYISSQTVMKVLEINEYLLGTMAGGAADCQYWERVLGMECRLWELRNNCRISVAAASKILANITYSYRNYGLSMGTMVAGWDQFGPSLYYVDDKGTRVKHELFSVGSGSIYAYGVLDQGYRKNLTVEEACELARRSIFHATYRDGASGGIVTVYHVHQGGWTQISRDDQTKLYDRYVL
Briefly: Trypanosoma cruzi proteasome chymotrypsin-like activity (TcProtChymo) assay. Also: in the data most compounds retested in dose-response had high values. Type of assay: functional. To be noted: 9.37 µM.

The species entered for assay [8] is Homo sapiens. Briefly: To identify inhibition of the IFN signalling (Jak-Stat) pathway via expression of an eGFP reporter gene under the control of an IFN-stimulated response element (ISRE) containing MxA promoter. Type of assay: functional. The settings on record: 30 µM.
Assay [9] has as its target T4, Tyrosyl-tRNA synthetase, putative (Trypanosoma cruzi (strain CL Brener)) (UniProt Q4DSP6).
T4 sequence (whole entry): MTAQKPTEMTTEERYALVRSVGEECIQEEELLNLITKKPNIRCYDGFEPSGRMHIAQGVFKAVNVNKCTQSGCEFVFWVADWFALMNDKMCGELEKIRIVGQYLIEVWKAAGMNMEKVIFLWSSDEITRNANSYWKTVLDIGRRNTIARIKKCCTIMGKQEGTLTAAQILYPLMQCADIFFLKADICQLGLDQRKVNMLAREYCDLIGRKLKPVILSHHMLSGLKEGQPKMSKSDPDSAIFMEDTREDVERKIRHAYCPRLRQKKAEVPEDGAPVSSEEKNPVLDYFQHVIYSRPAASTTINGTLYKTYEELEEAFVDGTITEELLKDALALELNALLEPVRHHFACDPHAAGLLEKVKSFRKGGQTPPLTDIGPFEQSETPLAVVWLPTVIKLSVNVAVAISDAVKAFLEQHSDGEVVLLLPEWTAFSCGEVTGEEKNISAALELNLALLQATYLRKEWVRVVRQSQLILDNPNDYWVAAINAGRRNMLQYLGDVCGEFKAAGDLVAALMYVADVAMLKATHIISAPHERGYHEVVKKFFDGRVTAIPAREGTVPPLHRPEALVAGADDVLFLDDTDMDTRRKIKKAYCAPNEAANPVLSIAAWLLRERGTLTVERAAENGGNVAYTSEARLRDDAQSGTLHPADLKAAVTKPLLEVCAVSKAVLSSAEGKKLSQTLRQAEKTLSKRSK
Briefly: Trypanosoma cruzi tyrosyl tRNA synthetase (TcYRS) _High Tyrosine SOP. Also: in the data most compounds retested in dose-response had high values. To be noted: 30 µM. Type of assay: functional.

Assay [10] concerns the target T4, Tyrosyl-tRNA synthetase, putative (Trypanosoma cruzi (strain CL Brener)). The assay is described as follows: Trypanosoma cruzi tyrosyl tRNA synthetase (TcYRS) SOP. Type of assay: functional. The settings on record: 30 µM.
For assay [11], the target named is Chromo domain-containing protein 1 (Saccharomyces cerevisiae (strain ATCC 204508 / S288c) (Baker's yeast)) (UniProt P32657). Briefly: ScCHD-1 Enzyme Inhibition Assay. Also: in the data most compounds retested in dose-response had high values. In kind it is functional. To be noted: 30 µM.

For some of these results: Entries with a potency or affinity are not part of this list.

The source of these data is ChEMBL document CHEMBL3988442, “University of Dundee, Small-Polar-MMV Screening Library” (2021).

Chromo domain-containing protein 1 (Saccharomyces cerevisiae (strain ATCC 204508 / S288c) (Baker's yeast)), sequence (P32657 whole entry, the tested form may be a part): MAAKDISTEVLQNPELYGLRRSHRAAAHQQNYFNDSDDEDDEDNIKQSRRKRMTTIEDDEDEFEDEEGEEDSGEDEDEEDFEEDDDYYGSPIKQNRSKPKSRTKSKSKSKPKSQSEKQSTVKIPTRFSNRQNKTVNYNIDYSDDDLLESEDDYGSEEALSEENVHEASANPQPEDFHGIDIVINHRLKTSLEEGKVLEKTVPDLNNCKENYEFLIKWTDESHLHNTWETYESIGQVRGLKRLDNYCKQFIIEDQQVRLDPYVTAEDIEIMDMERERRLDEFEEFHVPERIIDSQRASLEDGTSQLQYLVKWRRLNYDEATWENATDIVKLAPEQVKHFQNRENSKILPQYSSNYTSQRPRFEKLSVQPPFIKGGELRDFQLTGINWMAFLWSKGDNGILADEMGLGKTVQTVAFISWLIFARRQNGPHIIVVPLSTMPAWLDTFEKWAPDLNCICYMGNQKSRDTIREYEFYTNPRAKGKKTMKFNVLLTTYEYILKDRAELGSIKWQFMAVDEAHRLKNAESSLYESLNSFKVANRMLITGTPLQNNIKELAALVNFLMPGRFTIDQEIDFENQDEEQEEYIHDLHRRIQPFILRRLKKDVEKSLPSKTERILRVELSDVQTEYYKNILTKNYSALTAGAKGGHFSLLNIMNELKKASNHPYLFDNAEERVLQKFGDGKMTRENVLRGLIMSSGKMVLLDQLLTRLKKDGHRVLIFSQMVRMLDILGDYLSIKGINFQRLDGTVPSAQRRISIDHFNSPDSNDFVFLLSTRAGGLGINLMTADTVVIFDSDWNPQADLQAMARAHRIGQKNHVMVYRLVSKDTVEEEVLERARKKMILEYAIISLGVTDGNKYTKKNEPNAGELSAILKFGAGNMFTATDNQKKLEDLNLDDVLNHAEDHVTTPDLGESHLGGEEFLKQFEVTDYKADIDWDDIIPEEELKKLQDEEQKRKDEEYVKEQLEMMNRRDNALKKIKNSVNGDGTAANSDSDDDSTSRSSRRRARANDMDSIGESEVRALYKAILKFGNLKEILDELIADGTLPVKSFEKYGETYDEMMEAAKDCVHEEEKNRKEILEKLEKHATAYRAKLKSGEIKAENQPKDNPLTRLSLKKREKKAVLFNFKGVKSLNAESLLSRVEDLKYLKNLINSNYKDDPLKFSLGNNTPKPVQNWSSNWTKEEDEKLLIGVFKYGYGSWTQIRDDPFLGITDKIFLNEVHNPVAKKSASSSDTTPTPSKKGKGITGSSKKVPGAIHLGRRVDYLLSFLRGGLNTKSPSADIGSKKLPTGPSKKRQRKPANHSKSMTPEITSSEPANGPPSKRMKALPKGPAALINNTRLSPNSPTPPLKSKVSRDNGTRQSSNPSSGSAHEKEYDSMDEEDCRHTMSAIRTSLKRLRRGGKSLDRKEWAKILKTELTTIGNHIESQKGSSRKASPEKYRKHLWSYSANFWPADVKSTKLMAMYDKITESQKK
Protein translocase subunit SecA (Escherichia coli (strain K12)), sequence (P10408 whole entry): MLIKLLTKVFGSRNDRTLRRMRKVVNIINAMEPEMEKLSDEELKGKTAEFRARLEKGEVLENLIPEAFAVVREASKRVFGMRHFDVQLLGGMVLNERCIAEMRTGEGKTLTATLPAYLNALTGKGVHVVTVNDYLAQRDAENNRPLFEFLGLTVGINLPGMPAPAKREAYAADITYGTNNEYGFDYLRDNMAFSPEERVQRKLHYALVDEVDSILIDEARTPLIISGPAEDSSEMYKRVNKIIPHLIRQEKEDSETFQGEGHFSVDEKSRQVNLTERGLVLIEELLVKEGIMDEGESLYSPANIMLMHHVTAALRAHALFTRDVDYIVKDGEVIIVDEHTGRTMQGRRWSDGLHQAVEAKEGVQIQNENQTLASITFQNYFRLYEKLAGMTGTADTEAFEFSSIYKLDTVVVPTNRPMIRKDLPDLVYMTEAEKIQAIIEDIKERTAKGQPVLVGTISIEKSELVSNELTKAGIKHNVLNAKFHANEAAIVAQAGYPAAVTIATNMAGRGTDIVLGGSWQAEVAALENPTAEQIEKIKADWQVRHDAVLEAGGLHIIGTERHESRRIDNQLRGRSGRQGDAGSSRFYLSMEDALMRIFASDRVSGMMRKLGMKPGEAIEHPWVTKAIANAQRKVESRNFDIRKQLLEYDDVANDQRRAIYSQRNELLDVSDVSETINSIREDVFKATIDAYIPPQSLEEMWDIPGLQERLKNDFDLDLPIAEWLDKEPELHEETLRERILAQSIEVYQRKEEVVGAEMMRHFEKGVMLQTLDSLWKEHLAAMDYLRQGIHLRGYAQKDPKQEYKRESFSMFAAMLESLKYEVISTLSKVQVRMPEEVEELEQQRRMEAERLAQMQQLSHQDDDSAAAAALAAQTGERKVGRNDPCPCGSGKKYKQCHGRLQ
Sialic acid-binding Ig-like lectin 9 (Homo sapiens), sequence (Q9Y336 whole entry): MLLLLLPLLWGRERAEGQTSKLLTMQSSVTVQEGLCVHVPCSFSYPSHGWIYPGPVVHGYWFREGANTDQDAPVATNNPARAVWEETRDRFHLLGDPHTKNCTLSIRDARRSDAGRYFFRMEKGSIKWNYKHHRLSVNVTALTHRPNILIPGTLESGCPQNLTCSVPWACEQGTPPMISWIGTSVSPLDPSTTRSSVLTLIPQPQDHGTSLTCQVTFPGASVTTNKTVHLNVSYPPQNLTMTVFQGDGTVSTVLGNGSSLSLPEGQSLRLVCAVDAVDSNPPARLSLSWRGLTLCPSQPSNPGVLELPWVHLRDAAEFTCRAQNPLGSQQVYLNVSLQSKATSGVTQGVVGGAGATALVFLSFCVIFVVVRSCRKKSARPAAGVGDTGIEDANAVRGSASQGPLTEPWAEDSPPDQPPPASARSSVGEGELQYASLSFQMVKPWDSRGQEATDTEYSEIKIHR

Take `Cc1ncc2c(n1)CN(Cc1nnc(Cc3ccccc3)o1)CC2`: the Percent Effect in [1] is -2.29%; in assay [2], 24.3%; in assay [3], -11.8%; in [4] it was 1.92%; in assay [5], 5.66%; in assay [6], 4.99%. Moreover, the Percent Effect in [7] is 13.8%; in assay [8], -0.54%; in [9], 29.7%; in assay [10], 28.1%; in assay [11], -9.78%.

For `Cc1nc(C2CCCN2CC(=O)NCCc2ccsc2)no1` (stereo unspecified), the Percent Effect was -2.17% in [1]; 16.2% in assay [2]; -10.4% in assay [3]; 13.2% in assay [4]; 5.11% in assay [5]; 3.51% in assay [6]. Further, the Percent Effect in [7] is 10.4%; in assay [8], -5.59%; in assay [9] it was 6.93%; in assay [10] it was 18.3%; in assay [11], -8.06%.

Consider `Cc1ccccc1CSc1nc(N)cc(N2C[C@H](O)[C@@H](N(C)C)C2)n1`, for which the Percent Effect is -8.01% in assay [1]; 5.41% in [2]; -13.8% in assay [3]; 0.783% in assay [4]; 1.07% in [5]; 1.24% in assay [6]. The Percent Effect in [7] is 12.6%; in assay [8] it was 5.8%; in assay [9], 8.6%; in assay [10], 18.5%; in [11], -3.84%.

As for `c1coc(-c2nnc(CN3CCCC(CN4CCCCCC4)C3)o2)c1` (stereo unspecified), the Percent Effect in assay [1] is -4.64%; in assay [2], 7.89%; in [3], 0.651%; in assay [4] it was 1.71%; in [5], 8.67%; in [6], -7.1%. For the same compound, the Percent Effect in assay [7] is -1.25%; in assay [8] it was 4.66%; in [9], 5.32%; in assay [10] it was 10.4%; in assay [11], -3.8%.

Consider `CC(CN1CCOCC1)NC(=O)NCc1ccc(Cl)s1` (stereo unspecified), for which the Percent Effect in assay [1] is 0.411%; in assay [2], 10.5%; in [3], 7.25%; in assay [4] it was 0.82%; in assay [5] it was -2.63%; in assay [6], -2.37%. Further, the Percent Effect is 15.8% in assay [7]; 5.71% in assay [8]; 8.51% in assay [9]; 20.8% in assay [10]; -3.24% in [11].

For the compound `COc1cc(CNCCc2cnn(C)c2)cc2c1OCCO2`, the Percent Effect was -5.21% in assay [1]; 10.5% in assay [2]; 1.71% in assay [3]; 15.7% in assay [4]; 1.32% in assay [5]; -1.92% in assay [6]. In addition, the Percent Effect is 10.2% in assay [7]; 0.122% in [8]; 4.41% in [9]; 12.2% in assay [10]; -6.6% in assay [11].

As to `CC(C)(CNC(=O)NCCOc1cccc(F)c1)C(N)=O`, the Percent Effect in assay [1] is -3.85%; in assay [2], 7.89%; in [3], 1.82%; in [4], 8.76%; in assay [5], 0.94%; in assay [6] it was 2.3%. In addition, the Percent Effect in assay [7] was 0.167%; in assay [8], -5.69%; in assay [9], 6.37%; in [10], 17.1%; in assay [11], -6.58%.

With `Cn1cc(C2COC3(CCN(C(=O)Cn4cccn4)CC3)C2)cn1` (stereo unspecified), the Percent Effect was -2.57% in [1]; 13.5% in assay [2]; -8.57% in [3]; -2.55% in assay [4]; 2.25% in assay [5]; 2.23% in assay [6]. Also, the Percent Effect in assay [7] was 24%; in assay [8], 3.24%; in assay [9] it was 4.32%; in assay [10], 17.9%; in assay [11] it was 2.16%.

Take `CS(=O)(=O)c1ccc(C(O)CN2CCC(c3ccn[nH]3)CC2)cc1` (stereo unspecified): the Percent Effect in assay [1] is -2.89%; in [2] it was 15.2%; in assay [3] it was -2.45%; in [4], -1.3%; in [5], -2.17%; in [6], 4.94%. Further, the Percent Effect is 5.32% in assay [7]; -11.8% in assay [8]; 5.42% in assay [9]; 16.5% in [10]; -6.15% in [11].

For the compound `c1cnc(NCc2cncc3c2CCN(Cc2cccs2)C3)nc1`, the Percent Effect is -0.336% in assay [1]; 10.7% in assay [2]; 8.51% in assay [3]; -0.683% in [4]; -7.28% in assay [5]; 2.1% in assay [6]. In addition, the Percent Effect is 9.43% in [7]; 12.1% in assay [8]; 3.19% in assay [9]; 8.97% in assay [10]; -5.11% in [11].

On to `Cc1cccc(NC2CCN(C(=O)Nc3cc(F)cc(F)c3)CC2)n1`, for which the Percent Effect in assay [1] was -9.91%; in assay [2], 7.59%; in [3], -1.53%; in [4], 14.7%; in [5] it was 12.4%; in [6] it was -4.18%. Moreover, the Percent Effect is 4.34% in assay [7]; 27.7% in assay [8]; -0.493% in [9]; 13.9% in assay [10]; -7.84% in [11].
